# TEAD-YAP block: TEAD-YAP interaction inhibition | HEK-TIYL cells, TEAD-Gal4/YAP UAS-luciferase luminescence | inhibition, % at 9.12 µM | hit rate 1.4% among 640,000 | AID 1259422; in the data active = inhibition above about 32%;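 also: 0% = median of test compound wells and 100% = reference inhibitor wells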
# MITF primary: blocks human microphthalmia-associated transcription factor | O75030 | AlphaScreen MITF homodimerization, bead proximity signal | inhibition, % at 2.6 µM | hit rate 0.91% among 650,000 | AID 1259374; in the data active = inhibition above about 50%;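 also: 0% = vehicle wells with protein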
# GPR151 ag: activates the human receptor GPR151; hit rate 1% among 650,000; activation, % at 11.2 µM; PathHunter beta-arrestin GPR151 cells, luminescence; Q8TDV0; in the data active = activation above about 4.9%;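 also: 0% = median of compound wells and 100% = cells with positive control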
# FBW7 act: activators of human E3 ligase FBW7; AlphaScreen FBW7–phospho-cyclin E peptide binding, activator screen; normalized activity (activation), % at 26.1 µM; hit rate 0.13% among 650,000; in the data active = normalized activity above about 1.9%;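 also: purified mutant Fbw7 with reduced substrate affinity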
# Target sequence (Q969H0 whole entry, looked up): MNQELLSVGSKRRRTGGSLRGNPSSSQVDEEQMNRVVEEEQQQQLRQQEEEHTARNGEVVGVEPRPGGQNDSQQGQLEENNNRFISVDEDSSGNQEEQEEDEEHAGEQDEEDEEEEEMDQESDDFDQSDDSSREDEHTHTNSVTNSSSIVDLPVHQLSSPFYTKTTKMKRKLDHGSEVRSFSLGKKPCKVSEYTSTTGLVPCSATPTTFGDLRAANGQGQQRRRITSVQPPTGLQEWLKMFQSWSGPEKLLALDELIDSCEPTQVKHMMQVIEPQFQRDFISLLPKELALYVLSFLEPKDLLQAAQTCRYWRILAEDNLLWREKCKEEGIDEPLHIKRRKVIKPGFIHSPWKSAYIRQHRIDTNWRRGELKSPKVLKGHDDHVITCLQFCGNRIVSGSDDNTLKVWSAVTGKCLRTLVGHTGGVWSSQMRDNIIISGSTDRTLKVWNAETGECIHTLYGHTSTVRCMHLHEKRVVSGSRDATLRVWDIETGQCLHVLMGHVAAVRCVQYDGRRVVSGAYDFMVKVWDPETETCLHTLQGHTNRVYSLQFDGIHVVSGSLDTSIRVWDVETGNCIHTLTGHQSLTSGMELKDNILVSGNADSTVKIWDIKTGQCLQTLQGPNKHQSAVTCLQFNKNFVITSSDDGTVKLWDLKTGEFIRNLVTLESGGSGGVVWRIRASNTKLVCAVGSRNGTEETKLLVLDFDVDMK
# * marks the source's active call; other numbers are inactive results. Shown are actives, neighbours in structure and some others; about 3.5% of the full set was active somewhere.
SMILES,TEAD-YAP block,MITF primary,GPR151 ag,FBW7 act
CCCOc1ccc(/C(O)=C2/C(=O)C(=O)N(CCCN(C)C)C2c2ccc(Br)cc2)cc1C (stereo unspecified),3,12,1,0
COc1ccc(CCn2c(SCC(=O)Nc3ccc(C)c(Cl)c3)nc3ccccc3c2=O)cc1OC,11,3,-1,1
O=C(COc1ccc(Cl)cc1[N+](=O)[O-])Nc1ccccc1,34*,-6,-1,0
COc1ccccc1NC(=S)NC1CC(C)(C)NC(C)(C)C1,-5,11,-1,0
CC1(C)C(C(=O)O)N2C(=O)C(NC(=O)C(C(=O)O)c3ccccc3)C2S1=O (stereo unspecified),1,23,-1,2.5*
O=C(Oc1ccc(Cl)cc1)c1cc2cc(Br)cc(Br)c2oc1=O,-2,8,0,0
CCOc1ccccc1C(=O)Nc1ccsc1C(=O)OC,55*,0,1,0
COc1cc(Nc2cc(Nc3cccc(N(C)C)c3)ncn2)cc(OC)c1OC,40*,9,1,0
COc1ccccc1C1SCCN1S(=O)(=O)c1ccc([N+](=O)[O-])cc1 (stereo unspecified),6,2,1,4.4*
COc1ccc(-c2nc(NCCN3CCOCC3)c3ncn(-c4ccsc4)c3n2)cc1,51*,8,1,0
COc1ccc(S(=O)(=O)N2CCN(Cc3ccc([N+](=O)[O-])cc3)CC2)cc1,0,3,1,0
O=C1NC(=O)N(Cc2ccccc2)C(=O)/C1=C/c1ccc([N+](=O)[O-])o1,2,29,1,0
CC1CCc2sc(NC(=O)c3cc(Cl)cc(Cl)c3)c(C#N)c2C1 (stereo unspecified),-12,10,-1,0
c1ccc(-n2cnc3c(NCCN4CCOCC4)nc(-c4ccc(N5CCOCC5)nc4)nc32)cc1,59*,2,0,0
Oc1ccc(CCNc2ccnc(Nc3ccncc3)n2)cc1,75*,-18,-1,0
O=C(CCc1nnc(CCc2ccccc2)o1)N1CCC(c2cccc(Cl)c2)C1 (stereo unspecified),-57,10,1,0
Cc1cc(C2=NNC(=Nc3ccccc3)SC2)c(C)n1CC1CCCO1 (stereo unspecified),54*,7,0,0
Cc1cc(C(=O)CSc2nnc3ccccn23)c(C)n1-c1ccc(Br)cc1,-68,1,-1,0
Cc1ccccc1Cn1cnc2sc3c(c2c1=O)CCCC3,51*,3,0,0
CC(C)Nc1cc(N2CCOCC2)c2noc3c2c1C(=O)c1ccccc1-3,21,56*,1,-1
COc1ccccc1CN1CCC(C(=O)N2CCCC2)CC1,-8,45,-1,0
Cc1ccc(C(C)C)c(OCCOCCN2CCNCC2)c1,3,-4,1,0
O=C(CSc1nnc(NC(=O)C2CCCCC2)s1)Nc1ccc2c(c1)OCO2,-2,0,3,0
COc1cc(OC)c(OC)cc1CNC1CCCc2ccccc21 (stereo unspecified),4,44,1,0
Cn1ccnc1C1(O)CCN(CC(=O)N2CCN(c3ccc(F)cc3)CC2)CC1,22,10,0,0
SMILES,TEAD-YAP block,MITF primary,GPR151 ag,FBW7 act
c1ccc(N2CCN(c3nc(NCCN4CCOCC4)c4ncn(-c5ccsc5)c4n3)CC2)nc1,57*,23,-2,0
COc1ccc(CNC(=O)C2CC(c3ccccc3OC)=NO2)cc1 (stereo unspecified),48*,-1,-1,0
Cc1ccc2c(c1)-c1c(ssc1=S)C(C)(C)N2C(=O)c1ccncc1,55*,27,-2,-1
COc1ccc(Nc2cc(C)nc3nc(C)nn23)c(OC)c1,8,13,-1,0
CCOc1ccc(CN2CCN(Cc3ccc(SC)cc3)CC2)cc1,10,21,1,0
CC1=CC(=O)C(N2CCC(Cc3ccccc3)CC2)=CC1=O,4,60*,-2,0
O=C(O)c1csc(Nc2ccccc2Cl)n1,-10,-2,1,1
COc1cccc(N2CCN(c3c(-c4ccc(C)cc4)c(=O)c3=O)CC2)c1,66*,0,3,0
Fc1ccc(-c2cc(NC3CC3)nc(-c3cccnc3)n2)cc1,8,-3,2,0
Fc1ccc(-c2nnc3sc(CN4CCc5ccccc5C4)cn23)cc1,1,15,0,0
c1ccc(-c2csc(Nc3ccnc(Nc4ccc(N5CCOCC5)cc4)c3)n2)cc1,64*,-5,4,0
C/C(=N\O)C(=O)NCc1cccnc1,-2,1,4,0

# Bioassay records (PubChem BioAssay)
